Source: PubChem
MT1-MMP txn act = MT1-MMP promoter reporter activation – cell-based, luciferase luminescence, primary screen; 86,000 compounds, 0.16% hits; activation factor at 10 µM; HT1080 MT1-MMP promoter luciferase reporter, overnight; active compounds read high;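 active means activation factor of at least 2 for MT1-MMP transcription at 10 µM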
Measles CPE = compounds protecting cells from measles virus cytopathic effect, primary screen, measles RdRp inhibitor project, single point, MLSMR library, absorbance | Measles virus-infected cells, CPE protection | protection (pct of control), % at 4 µM | 140,000 compounds, 1.5% hits | AID 841, 2007; in the data active means protection mostly above about 24%, no sharp cut-off; inactive means mostly below about 26%
PostGolgi ctrl = growth inhibition of yeast control strain, primary screen, counter-screen for post-Golgi transport modulator project. 98,000 compounds, 5% hits. inhibition, % at 10 µM. efflux-deficient yeast background strain, growth absorbance A615, 16 h. AID 738, 2007
PostGolgi yeast = phenotypic screen on post-Golgi transport, primary screen. inhibition, % at 10 µM. post-Golgi transport phenotypic cell assay. 98,000 compounds, 0.9% hits. AID 739, 2007;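 further: yeast cells grown in 1536-well plates; yeast grown about 18 h at 30C before absorbance read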
An asterisk follows results filed as active; · = not tested or not shown. In the library only some 5.3% were active in any assay of this set; here they are far more common. Unless noted, no stated cut-off is given here; in the data, active means inhibition above about 30%; inactive means the rest.

SMILES	MT1-MMP txn act	Measles CPE	PostGolgi ctrl	PostGolgi yeast
COc1ccc2cc(/C=N/NC(=O)CN(c3ccccc3C)S(=O)(=O)c3ccccc3)c(Cl)nc2c1	·	44	·	·
c1ccc(Cn2c(-c3cccs3)nc3nc4ccccc4nc32)cc1	1.2	8	21	3
COc1ccc(S(=O)(=O)Nc2ccc3c(c2)COC3=O)cc1OC	1.2	12	12	7
O=C(Cc1cccs1)Nc1nc2ccccc2s1	1.6	25	30*	-3
NC(=O)c1ccc(C(F)(F)F)n(Cc2cccc(Cl)c2)c1=O	·	15	61*	5
Cc1sc2ncnc(Nc3ccccc3)c2c1C	·	7	33*	3
Cc1cc(C)nc(NC(=O)c2c(-c3ccccc3Cl)noc2C)c1	·	13	·	·
Cc1cc(C(=O)N2CC(C)CC(C)C2)n(-c2ccccc2)n1 (configuration not stated)	1	2	32*	-1
CCCC(=O)c1c[nH]c(C(=O)NCc2ccco2)c1	·	5	-4	-3
CCN1C(=O)C(F)(CC)C(=O)c2ccccc21 (configuration not stated)	·	4	·	·
Clc1cccc(-c2nc(NCc3cccnc3)c3ccccc3n2)c1	·	7	72*	27
Oc1ccc(Nc2nc(-c3ccc4ccccc4c3)cs2)cc1	0.5	6	82*	93*
COc1ccc(N2CCN(C(=O)CSc3nnc4c(C)cc5ccc(C)c(C)c5n34)CC2)cc1	·	50*	6	-3
CCOC(=O)[C@H]1NN=C(C(=O)OC)[C@@H]1c1ccccc1	·	7	·	·
O=C1OC(Oc2ccccc2)(c2ccccc2)c2ccccc21 (configuration not stated)	·	6	32*	2
CCOC(=O)C(NC(=O)CC)(Nc1ccccc1)C(F)(F)F (configuration not stated)	·	24*	·	·
CCCOc1ccc2cc(-c3ccccn3)c(=O)oc2c1	·	20	·	·
Cc1ccc(Cn2c(CN(C)Cc3ccccc3)nc3c2c(=O)n(C)c(=O)n3C)cc1	1.2	16	38*	0
CCCCCCN(C(=O)CCCCCN1C(=O)NC(c2ccccc2)C(C(=O)OCc2ccccc2)=C1C)C(C(=O)NCCCC)c1ccc(OCC(=O)OC)c(C(=O)OC)c1 (configuration not stated)	1.1	·	·	·
C=CCn1c(CCNC(=O)c2cccs2)nnc1SCC(=O)Nc1cccc(F)c1	1	10	15	3
CC(=O)N1CCN=C1SCc1ccc(Cl)cc1	1.1	8	35*	3
Cc1ccccc1NC(=O)c1ccc(Cl)c(NC(=O)c2ccncc2)c1	·	6	·	·
COc1ccc(/C=C(/C(=O)c2ccc(Cl)cc2Cl)n2cncn2)cc1	·	2	33*	85*
COc1ccccc1OC(=O)c1ccc(S(=O)(=O)N(C)C)cc1	1	44*	-1	-1
CCCCCCOC(=O)C[N+](C)(C)CCOC1CC2CCC1(C)C2(C)C (configuration not stated)	·	3	37*	16
SMILES	MT1-MMP txn act	Measles CPE	PostGolgi ctrl	PostGolgi yeast
COc1cccc(NC(=S)N/N=C2/CCCCc3ccccc32)c1	·	4	·	·
CCOC(=O)CSc1nc(C)cc(C)c1C#N	·	4	-2	-1
O=C(CN1CCCCCCC1)N/N=C/c1ccc(F)c(F)c1	·	9	·	·
CCCN(CCC)CCCNC(=O)c1cc2cc3ccc(OC)cc3nc2o1	1.2	6	40*	5
Cc1c(O)c(S(=O)c2ccccc2)c(=O)n(-c2ccccc2)c1-c1ccccc1 (configuration not stated)	·	23	·	·
COc1ccc(NC(=O)c2c(C(F)(F)F)nn(C)c2SCc2ccccc2Cl)cc1	·	6	23	8
Cc1ccc(-n2c(SCC(=O)N3CC(=O)Nc4ccccc43)nc3ccccc3c2=O)cc1	·	33*	·	·
CCOC(=O)C1=C(COc2ccc(F)cc2Cl)NC(=O)NC1c1cc(C)ccc1C (configuration not stated)	·	-1	30*	1
COc1ccc(CNC(=O)CSCc2ccccc2Cl)cc1	·	13	·	·
CC1(C2(O)CC(c3ccccc3)ON2)CCCCC1 (configuration not stated)	1.2	29*	1	-8
O=C(Nc1ccc(F)cc1)c1cccnc1N1CCCCC1	1.3	7	17	-3
CC12CC(NC(=O)N1c1cccc(C(=O)NCc3ccccc3)c1)c1ccccc1O2 (configuration not stated)	·	14	1	-7
COc1ccc2nc(NC(=O)CSc3nnnn3C3CCCCC3)sc2c1	1	11	45*	21
Cc1cc(N2C(=O)C(O)=C(C(=O)c3cccs3)C2c2cccc(O)c2)no1 (configuration not stated)	1	19	-2	8
O=C1Nc2ccc(NS(=O)(=O)c3cccs3)c3cccc1c23	1.3	44*	-5	-3
O=C(CCN1C(=O)c2ccncc2C1=O)Nc1ccc(F)cc1	1	3	0	-1
CC1c2c([nH]c3ccccc23)CCC1C(=O)O (configuration not stated)	·	12	·	·
CC1=C(C(=O)OCc2ccccc2)C(c2ccccc2OS(=O)(=O)c2ccc(C)cc2)NC(=O)N1CCCC(=O)O (configuration not stated)	1.1	·	·	·
COC(=O)C1=C(C)N(c2ccc(C)cc2)/C(=C/c2cccs2)C1=O	·	3	33*	22
Cc1ccc(-c2nc(NCc3ccco3)c3ccccc3n2)cc1	·	25	·	·
CCn1c2ccccc2c2cc(NS(=O)(=O)c3ccccc3C)ccc21	·	19	23	4
Cc1c(NC(=O)C2C3C=CC(C3)C2C(=O)O)c(=O)n(-c2ccccc2)n1C (configuration not stated)	1.1	6	6	-10
Cn1c(NC(=O)CCc2ccccc2)cc(=O)n(C)c1=O	1.5	9	36*	-5
CN(C)c1ccc(CN(C(=O)C2COc3ccccc3O2)C2CCS(=O)(=O)C2)cc1 (configuration not stated)	1.1	1	3	-13
O=c1c(-c2nnc(SCc3ccc(Cl)c(Cl)c3)o2)cccn1Cc1ccccc1	·	18	54*	8
Cc1ccccc1OCCSc1nc(N(C)C)nc(N(C)C)n1	·	18	·	·
CSc1nc(-c2ccc(Cl)cc2Cl)[nH]c(=O)c1C#N	·	55*	·	·
Cc1nc(N2CCN(c3ccccc3)CC2)nc2c1C(=O)CC(c1ccccc1)C2 (configuration not stated)	1	1	-7	27
Cc1ccc(OCC(=O)Sc2ccc(C)cc2)cc1	1.2	38*	0	-1
